Screening data: PubChem, National Center for Advancing Translational Sciences (NCATS)
A selection: hits, their analogues and other compounds. The true share with any hit is near 12%.
Pf growth 48h: P. falciparum growth inhibition at 48 hours (one generation); P. falciparum luciferase growth in erythrocytes, 48 h; Potency, µM (highest dose often 28.7 µM), actives largely listed as inhibitors; 310,000 compounds, 5.9% hits; AID 504832
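A one-generation exposure of luciferase-tagged malaria parasites in RPMI 1640/Albumax erythrocyte culture, 37 C and 5% CO2. Inhibition is inferred from decreased luminescence after adding detection reagent.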
SARS PLpro yeast: blocks SARS-CoV papain-like protease in a yeast assay | S. cerevisiae expressing SARS-CoV PLpro, growth rescue | Potency, µM (titrated, usually from 32.9 µM), actives largely listed as activators | 330,000 compounds, 0.19% hits; calls by dose curve; further: nearly all actives have a fitted effect of over 55% in size
Pf growth 96h: inhibits malaria parasite growth, 96 h | P. falciparum luciferase reporter growth, 96 h | Potency, µM (doses to about 28.7 µM), hits mostly inhibitors | 320,000 compounds, 6.9% hits | AID 504834
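Plates of compound plus infected erythrocytes (2% hematocrit, 0.05% parasitemia final) incubate 96 hours, 37 C, 5% CO2. Detection reagent added; reduced luminescence from the parasites' luciferase reporter flags inhibition.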
Sm TGR block: S. mansoni TGR enzyme inhibition; AID 485364; Q962Y6; 360,000 compounds, 3% hits; Potency, µM (highest dose often 114 µM), most hits filed as inhibitors; purified TGR, DTNB reduction, TNB absorbance 405 nm; further: nearly all actives have a fitted effect of over 60% in size
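First, TGR (20 nM dispensed) and NADPH were mixed with compound. Second, a 15 min room-temperature incubation followed. Third, further NADPH and then DTNB were added to start the reaction. Finally, TNB absorbance was monitored kinetically.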
Numbers stand for hits; [ ] = dose if it differs, or a comment. Unless noted, the call rests on the fitted dose curve; in most records, active means well fitted curve in the direction sought with a large enough effect; inconclusive means small, poorly fitted or top-dose-only effect, or another doubt; inactive means no such curve, though single readings can be large; an effect the other way counts as inactive or inconclusive.

How did Cc1cccc(N(C(=O)c2snc(C(N)=O)c2N)C(C(=O)NC2CCCC2)c2ccc(C)o2)c1 (centres undefined) do in these assays?
Pf growth 48h: 8.3µM; SARS PLpro yeast: inactive; Pf growth 96h: inactive; Sm TGR block: inconclusive

How did Cc1nc(N2CCN(S(=O)(=O)c3ccccc3C#N)CC2)c2c(-c3ccccc3)csc2n1 do in these assays?
Pf growth 48h: 10.4µM; SARS PLpro yeast: inactive; Pf growth 96h: inconclusive; Sm TGR block: inactive

How did N#CCCN(CCC#N)C(=O)C1c2ccccc2Oc2ccccc21 do in these assays?
Pf growth 48h: inactive; SARS PLpro yeast: inactive; Pf growth 96h: inactive; Sm TGR block: inactive

How did C=C(C)C(=O)OCC(O)COc1ccc(C(C)(C)c2ccc(OCC(O)COC(=O)C(=C)C)cc2)cc1 (centres undefined) do in these assays?
Pf growth 48h: inconclusive; SARS PLpro yeast: inactive; Pf growth 96h: inconclusive; Sm TGR block: inactive

What do the screens show for `Cc1nn(C(=O)COc2ccccc2)c(C)c1Sc1ccccc1`?
Sm TGR block: inactive

How did COCCN(C(=O)COC(=O)Cc1cccc(OC)c1)c1c(N)n(CC(C)C)c(=O)[nH]c1=O do in these assays?
Pf growth 48h: inactive; SARS PLpro yeast: inactive; Pf growth 96h: inactive; Sm TGR block: inactive

Results for Cc1nc2ccccc2n1CCC(=O)O ?
SARS PLpro yeast: inactive; Pf growth 96h: inactive; Sm TGR block: inactive

How did Cc1cccc(C)c1NC(=S)N(CCN(C)C)Cc1cccs1 do in these assays?
Pf growth 48h: inactive; SARS PLpro yeast: inactive; Pf growth 96h: inconclusive; Sm TGR block: inactive

How did COc1ccc2[nH]c(=O)c(CN(Cc3cccs3)C(=S)Nc3ccccc3)cc2c1 do in these assays?
Pf growth 48h: inconclusive; SARS PLpro yeast: inactive; Pf growth 96h: 4.65µM; Sm TGR block: inactive

Results for COc1ccc2cc(CN(CC3CCCO3)C(=S)NCc3ccco3)c(=O)[nH]c2c1 (centres undefined) ?
Pf growth 48h: 9.28µM; SARS PLpro yeast: inactive; Pf growth 96h: inactive; Sm TGR block: inactive

Results for COc1ccc(C(C)=O)cc1CC(C(=O)c1ccc(C)c(C)c1)N(C)C (centres undefined) ?
Pf growth 48h: inactive; SARS PLpro yeast: inactive; Pf growth 96h: inactive; Sm TGR block: inactive

Results for CCOC(=O)Cc1c(C)nc2c(-c3ccc(Cl)cc3)c(C)nn2c1C ?
Pf growth 48h: inconclusive; SARS PLpro yeast: inactive; Pf growth 96h: inactive

What do the screens show for `COc1cccc(C2CC(C(F)(F)F)n3ncc(C(=O)NC(C)(C)C)c3N2)c1` (centres undefined)?
Pf growth 48h: inactive; SARS PLpro yeast: inactive; Pf growth 96h: inconclusive; Sm TGR block: inactive

How did CC(C)OC(=O)CSc1nnc(Cc2ccccc2)n1Cc1ccco1 do in these assays?
Pf growth 48h: inconclusive; SARS PLpro yeast: inactive; Pf growth 96h: inactive[5.75 µM]; Sm TGR block: 22µM

What do the screens show for `CCCS(=O)(=O)c1nc(S(=O)(=O)c2ccc(C)cc2)c(N2CC(C)OC(C)C2)s1` (centres undefined)?
Pf growth 48h: inconclusive; SARS PLpro yeast: inactive; Pf growth 96h: inactive; Sm TGR block: 18µM

How did Cc1ccc(SC(C)C(=O)NC2CC2)cc1 (centres undefined) do in these assays?
Pf growth 48h: 10µM; SARS PLpro yeast: inactive; Pf growth 96h: 10µM; Sm TGR block: inactive

How did COc1cccc(NC(=O)CCSc2nc(-c3ccco3)cc(C(F)(F)F)n2)c1 do in these assays?
Sm TGR block: inactive

How did COc1ccc2c(c1)-c1nc(NC(=O)c3cccs3)sc1CC2 do in these assays?
Pf growth 48h: inconclusive; SARS PLpro yeast: inactive; Pf growth 96h: inactive; Sm TGR block: inactive

What do the screens show for `CCOC(=O)c1c(C)n(-c2ccccc2)c2ccc(O)cc12`?
Pf growth 48h: inconclusive; SARS PLpro yeast: inactive; Pf growth 96h: 5.86µM; Sm TGR block: inactive

How did Cc1nc2ccc(NS(=O)(=O)c3c(F)cc(F)cc3Br)cc2s1 do in these assays?
Pf growth 48h: inactive; SARS PLpro yeast: inactive; Pf growth 96h: inactive; Sm TGR block: inactive

What do the screens show for `Cc1ccc(C)c(NC(=O)Nc2cc3c(cc2N2CCCCC2)n(C)c(=O)n3C)c1`?
Sm TGR block: inactive

Results for O=C(c1nc2ccccn2c1CN1CCC(Cc2ccccc2)CC1)N1CCCC1 ?
Pf growth 48h: 10µM; SARS PLpro yeast: inactive; Pf growth 96h: inactive; Sm TGR block: inactive

How did COc1ccc(-n2c3c(cc(C(=O)N4CCN(CCO)CC4)c2=O)C(=O)CC(C)(C)C3)cc1 do in these assays?
Pf growth 48h: inactive; SARS PLpro yeast: inactive; Pf growth 96h: 10.4µM; Sm TGR block: inactive

What do the screens show for `CCCCc1cc(-c2n[nH]c(=S)o2)c2ccccc2n1`?
Pf growth 48h: inconclusive; SARS PLpro yeast: inactive; Pf growth 96h: inactive; Sm TGR block: 44.7µM

How did CCN1C(=O)[C@H]2[C@@H](c3ccc(C)cc3)N3C(=O)N(c4cccc(Cl)c4)C(=O)[C@@]3(Cc3ccccc3)[C@H]2C1=O do in these assays?
Pf growth 48h: inconclusive; SARS PLpro yeast: inactive; Pf growth 96h: inconclusive; Sm TGR block: inactive
